Values joined by “and” are separate entries in the source; they are usually repeats but may differ in a detail not shown here. Identical values can stand only once. About 610 (9.5%) of roughly 6,400 compounds were called active. Rule as the data show it: active = activity change below about -70%; inconclusive = no clear call, values can overlap the other calls; inactive = above that. The entries come from a sample that favours actives as a whole. A structure can be active in one record and inactive in another.
Assay: T. gondii ME49Luc in HeLa cells, luciferase assay, 72 h, no IFN-y (AID 1259421)
Conditions: stronger effect = lower value, concentration not given here

| SMILES | activity change, negative = inhibition |
| --- | --- |
| COc1cc2c(cc1OC)-c1c(oc3c4c(ccc3c1=O)OC(C(C)C)C4)CO2 (configuration not stated) | 16.2% (inactive) |
| NC1CCN(c2cccnc2)C1 (configuration not stated) | 10.7% (inactive) |
| Cc1c(C(=O)c2cccc3ccccc23)c2cccc3c2n1[C@H](CN1CCOCC1)CO3 | -89.2% (active) |
| CC(C)=CCC[C@]1(C)C=Cc2c(O)c3c(c(CC=C(C)C)c2O1)O[C@]12C(=C[C@@H]4C[C@H]1C(C)(C)O[C@@]2(CC=C(C)C(=O)O)C4=O)C3=O | -83.4% (active) |
| C[C@@H]1CN(C2CCC(C#N)(c3ccc(F)cc3)CC2)CC[C@]1(C(=O)O)c1ccccc1 (some centres not stated) | -7.9% (inactive) |
| CN1CCc2cc3c(cc2C1O)OCO3 (configuration not stated) | 7.57% (inactive) |
| C[C@]12CC[C@H](O)C[C@H]1CC[C@@H]1[C@@H]2CC[C@]2(C)[C@@H](c3ccc(=O)oc3)C[C@H]3OC132 (some centres not stated) | -78.4% (active) |
| CCCCC/C=C\C/C=C\C/C=C\C/C=C\CCCC(=O)NCCO | 34.9% (inactive) |
| CN(C(=O)Cc1ccc(Cl)c(Cl)c1)[C@H](CN1CCCC1)c1ccccc1 | 8.8% (inactive) and 17.5% (inactive) |
| C[C@]12CC[C@H]3[C@@H](CC[C@]4(O)C[C@@H](O)CC[C@]34C=O)[C@@]1(O)CC[C@@H]2C1=CC(=O)OC1 | -91% (active) |
| Cc1nnc2n1-c1sc(CCC(=O)N3CCOCC3)cc1C(c1ccccc1Cl)=NC2 | 10% (inactive) and 7.36% (inactive) |
| CCCN1CCCC2Cc3[nH]ncc3CC21 (configuration not stated) | 1.31% (inactive) |
| N[C@]1(C(=O)O)CC[C@@H](C(=O)O)C1 (racemic) | 3.76% (inactive) |
| CN1C(=O)N(C)C2C1N(C)C(=O)N2C (configuration not stated) | 5.58% (inactive) |
| C[C@H]1OC(O[C@H]2[C@@H](O)CC(O[C@H]3[C@@H](O)C[C@H](O[C@H]4CC[C@]5(C)C6CC[C@]7(C)[C@@H](C8=CC(=O)OC8)[C@@H](O)C[C@]7(O)[C@@H]6CC[C@@H]5C4)O[C@@H]3C)O[C@@H]2C)C[C@H](O)C1O (some centres not stated) | -71.3% (active) |
| COC(=O)C=CC(=O)NC1CCC2(O)C3Cc4ccc(O)c5c4C2(CCN3CC2CC2)C1O5 (configuration not stated) | 12.8% (inactive) |
| Oc1ccc2c3c1OC1c4c(c5ccccc5n4Cc4ccccc4)CC4(O)C(C2)N(CC2CC2)CCC314 (configuration not stated) | -1.02% (inactive) |
| CN1C(=O)[C@@H](NC(=O)c2cc3ccccc3[nH]2)N=C(c2ccccc2)c2ccccc21 | -59.5% (inactive) |
| COC(=O)N1CCN(C(=O)Cc2ccc(Cl)c(Cl)c2)C(CN2CCCC2)C1 (configuration not stated) | 6.7% (inactive) |
| CCN1C[C@]2(OC(=O)c3ccccc3NC(C)=O)CC[C@@H](OC)[C@]34C1[C@@H](C[C@H]23)[C@@]1(O)C[C@H](OC)[C@H]2C[C@H]4[C@]1(O)[C@H]2OC | 10.9% (inactive) |
| O=C1Nc2ccc(Cl)cc2C(c2ccccc2)=NC1O (configuration not stated) | 20.6% (inactive) |
| C[C@H]1CN(Cc2ccc(CC(=O)N3CCC(Nc4cccc(F)c4)CC3)cc2)CCN1 | 4.86% (inactive) |
| O=c1oc2ccccc2c(O)c1Cc1c(O)c2ccccc2oc1=O | -3.14% (inactive) and 12.5% (inactive) |
| NC(=NCc1ccc(Cl)cc1)SCCCc1cnc[nH]1 | -1.21% (inactive) and -3.65% (inactive) |

| SMILES | activity change, negative = inhibition |
| --- | --- |
| COC(=O)C[C@@](O)(CCC(C)(C)O)C(=O)O[C@@H]1C(OC)=C[C@]23CCCN2CCc2cc4c(cc2[C@@H]13)OCO4 | -83.3% (active) |
| Oc1ccc2c3c1O[C@H]1c4oc5ccccc5c4C[C@@]4(O)C(C2)N(CC2CC2)CC[C@]314 | -2.8% (inactive) |
| CC(C)[C@]12O[C@H]1[C@@H]1O[C@]13[C@]1(O[C@H]1C[C@H]1C4=C(CC[C@@]13C)C(=O)OC4)[C@@H]2O | -86.5% (active) |
| O=C1NCN(c2ccccc2)C12CCN(CC1COc3ccccc3O1)CC2 (configuration not stated) | -3.91% (inactive) and 4.3% (inactive) |
| COc1ccc2c(c1OC)C(=O)O[C@@H]2[C@H]1c2cc3c(cc2CCN1C)OCO3 | 2.97% (inactive) |
| C[C@@]1(CO)[C@H](O)CC[C@@]2(C)[C@H]1CC[C@H]1C[C@@H]3C[C@@]12CC[C@]3(O)CO | -87.7% (active) |
| CC1(C)C(=O)C=C[C@@]2(C)C1C[C@@H](O)[C@]1(C)C2CC[C@@]2(C)[C@H](c3ccoc3)OC(=O)[C@H]3O[C@]321 (some centres not stated) | 13.2% (inactive) |
| CNCC/C=C/c1cccnc1 | 9.5% (inactive) |
| CC(C)C[C@H](NC(=O)[C@H](Cc1ccccc1)NC(=O)CNC(=O)[C@H](C)NC(=O)[C@@H](N)Cc1ccc(O)cc1)C(=O)O | 15.2% (inactive) |
| C[C@H](N)Cc1ccccc1 | 4.68% (inactive) |
| CN(C)c1ccc(/C=C2\CCCN=C2c2cccnc2)cc1 | -1.7% (inactive) and -12.2% (inactive) |
| C=C(C)[C@@H]1CCC(C)=C[C@H]1c1c(OC)cc(C)cc1OC | 13.1% (inactive) and 2.72% (inactive) |
| Fc1ccc(C(OCCN2CCN(C/C=C/c3ccccc3)CC2)c2ccc(F)cc2)cc1 | -83.2% (active) and -79.9% (active) |
| CO[C@H]1CCC(O[C@H]2CC([C@]3(C)CC[C@]4(C[C@H](O)[C@@H](C)[C@@H]([C@@H](C)/C=C(\C)C(=O)[C@H](C)C[C@H](C)C(=O)O)O4)O3)O[C@]3(O[C@@H](C4O[C@@](O)(CO)[C@H](C)C[C@@H]4C)C[C@@H]3C)[C@@H]2C)O[C@@H]1C (some centres not stated) | -83.8% (active) |
| CN(C(=O)Cc1ccccc1)C(CN1CCCC1)c1ccccc1 (configuration not stated) | 6.5% (inactive) |
| N#CC(C#N)=Cc1ccc(O)c(O)c1 | 10.7% (inactive) and 7.11% (inactive) |
| O=C(O)c1ccc2[nH]cc(CCCCN3CC=C(c4ccccc4)CC3)c2c1 | 8.65% (inactive) and 4.54% (inactive) |
| CCN1CCN(C(=O)Cc2ccc(Nc3ncc(F)c(Nc4ccc(C(=O)Nc5ccccc5Cl)cc4)n3)cc2)CC1 | -83.3% (active) |
| C[C@]12CC[C@@H]3c4ccc(OC(=O)N(CCCl)CCCl)cc4CC[C@H]3[C@@H]1CC[C@@H]2OP(=O)(O)O | 10.9% (inactive) |
| CN1CCC2=C(C1)c1ccccc1Cc1ccccc12 | 3.96% (inactive) |
| c1cncc(C2CCCCN2)c1 (configuration not stated) | 9.05% (inactive) and -25.4% (inactive) |
| C[C@]12[C@H](O)CC3C(CC[C@@H]4C[C@@H](O)CC[C@]34C)[C@@]1(O)CC[C@@H]2C1=CC(=O)OC1 (some centres not stated) | -84.3% (active) |
| CC1CC(C)C(=O)C(C(O)CC2CC(=O)NC(=O)C2)C1 (configuration not stated) | -83.8% (active) |
| CC(=O)OCC1=C(C(=O)O)N2C(=O)[C@@H](NC(=O)CCCC(N)C(=O)O)C2SC1.[Zn] (some centres not stated) | 20.4% (inactive) |

| SMILES | activity change, negative = inhibition |
| --- | --- |
| CC(C)[C@]1(O)[C@@H](OC(=O)c2ccc[nH]2)[C@@]2(O)[C@@]3(C)C[C@]4(O)O[C@@]5([C@H](O)[C@@H](C)CC[C@]35O)[C@@]2(O)C41C | 7.71% (inactive) |
| C=C(C)[C@@H]1[C@H]2OC(=O)[C@H]1[C@]1(O)C[C@H]3O[C@]34C(=O)O[C@H]2[C@]14C | 2.63% (inactive) |
| c1ccc2c(c1)[nH]c1cnccc12 | -0.879% (inactive) |
| CCCN(CCC)C1CCc2ccc(O)cc2C1 (configuration not stated) | -0.0815% (inactive) and 4.46% (inactive) |
| CC(C)(C)NCC(O)c1ccc(O)cc1Cl (configuration not stated) | -2.47% (inactive) |
| CC(Cc1ccc(O)cc1)NCC(O)c1cc(O)cc(O)c1 (configuration not stated) | -70.6% (active) and 10.9% (inactive) |
| CN1CC2CCCC(C1)C2OC(=O)C(O)(c1ccccc1)C1CCCC1 (configuration not stated) | 36% (inactive) |
| CCN1C[C@]2(OC(=O)c3ccccc3NC(C)=O)CCC(OC)[C@]34C1[C@H](CC23)[C@@]1(O)CC(OC)[C@H]2CC4C1(O)[C@H]2OC (some centres not stated) | -6.02% (inactive) |
| O=C1CC[C@@]2(O)[C@H]3Cc4ccc(O)c5c4C2(CCN3CC2CC2)[C@H]1O5 | -9.85% (inactive) |
| CC(=O)O[C@@H]1CC2C(C)(C)C(=O)C=C[C@]2(C)C2CC[C@]3(C)C(=CC(=O)O[C@H]3c3ccoc3)[C@@]21C (some centres not stated) | -83.5% (active) |
| COc1ccc(C[C@H]2NC[C@H](O)[C@H]2OC(C)=O)cc1 | -80.3% (active) and -86.5% (active) |
| FC(F)(F)c1cccc(C2=CCN(CCc3ccc4ccccc4c3)CC2)c1 | 10.1% (inactive) and 11.9% (inactive) |
| CCN1CC2(COC(=O)c3ccccc3N3C(=O)CC(C)C3=O)CCC(OC)C34C5CC6C(OC)CC(O)(C5C6OC)C(O)(C(OC)C23)C14 (configuration not stated) | 4.55% (inactive) |
| Oc1ccc2c3c1O[C@H]1c4[nH]c5ccccc5c4C[C@@]4(O)C(C2)N(CC2CC2)CC[C@]314 | 10.7% (inactive) |
| C[C@]12CCC3C(CC[C@H]4CC(=O)CC[C@]34C)C1CCC2=O (some centres not stated) | 1.73% (inactive) |
| CC(=O)C1CCC2C3CCC4CC(C)(O)CCC4(C)C3CCC12C (configuration not stated) | 13.6% (inactive) |
| CC(=O)O[C@@]12CO[C@@H]1C[C@H](O)[C@@]1(C)C(=O)[C@H](O)C3=C(C)[C@@H](O)C[C@@](O)([C@@H](OC(=O)c4ccccc4)[C@H]21)C3(C)C | -60.3% (inactive) and 13.9% (inactive) |
| N#CC(C#N)=NNc1cccc(Cl)c1 | 9.63% (inactive) |
| COc1cc([C@@H]2c3cc4c(cc3[C@@H](O)C3COC(=O)C32)OCO4)cc(OC)c1O (some centres not stated) | -8.26% (inactive) |
| CCCn1c(C)c(C(=O)c2cccc3ccccc23)c2ccccc21 | 93.6% (inactive) |
| Cn1cc(C(=O)C(=O)N[C@H]2CN3CCC2CC3)c2ccccc21 | 3.13% (inactive) and -2.73% (inactive) |
| CCC1C(C)=NN=C(c2ccc(OC)c(OC)c2)c2cc(OC)c(OC)cc21 (configuration not stated) | 6.78% (inactive) |
| CC(C(=O)OC1CC2CCC(C1)N2C)c1ccc(Br)cc1 (configuration not stated) | -1.35% (inactive) and 1.24% (inactive) |
| O=C(NC(=O)c1c(F)cccc1F)Nc1cc(Cl)c(OC(F)(F)C(F)C(F)(F)F)cc1Cl (configuration not stated) | -81.8% (active) and -81.1% (active) |

Reference: PubChem BioAssay AID1259421 (Broad Institute, 2018)
